Compounds with a hit are over-represented: about 2.7% of the library has one in this group of screens.
Wnt act = Wnt/beta-catenin pathway activation; Wnt/beta-catenin reporter cell assay, activator, plate reader; activation, % at 9.35 µM; hit rate 1.2% among 300,000; AID 743398; in the data active = activation above about 30%, passing the limit was not always enough; inconclusive = no clear call, values can overlap the other calls
HIV Env fusion = HIV envelope-mediated fusion inhibition; HeLa-JRFL Env/CEM21 cell fusion, luciferase; inhibition, % at 12.3 µM; hit rate 1.1% among 360,000;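 active = mean replicate inhibition score of at least 50 and every replicate individually at or above 50; inconclusive = only one of the two criteria met; inactive = mean below 50 and not all replicates reaching 50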
MITF act = MITF TRPM1 promoter activation in melanoma cells; SK-MEL-5 TRPM1-promoter luciferase, 24 h; % of positive control, neutral wells = 0; AID 588334; activation, % at 12.5 µM; hit rate 0.75% among 300,000;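 active = mean activation of at least 80% with every replicate also reaching 80%; inconclusive = mean reaches 80% but some replicate falls short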
INS-1E GSIS act = GLuc luminescence reporter in INS-1E cells, primary screen for activators of glucose-dependent secretion of insulin; hit rate 0.61% among 370,000; activation, % at 16.6 µM; INS-1E GLuc reporter insulin secretion, 2-3 h;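 active = lowest replicate activation of at least 40%, so every replicate reaches that level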
CFTR F508del cor = CFTR F508del correction in bronchial cells. CFBE cells, YFP halide quenching; stimulated with forskolin plus potentiator P3; % fluorescence drop versus neutral controls. hit rate 0.36% among 350,000. AID 720511. activity (quench increase), % at 7.58 µM;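 active = mean added fluorescence quench of at least 8% versus neutral control, with both replicates also reaching 8%; inconclusive = only one of the mean or replicate conditions met; inactive = mean below 8% and not both replicates reaching 8%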;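 also: cells transiently co-express mutant CFTR-F508del with the halide-sensitive YFP; corrector assay measuring rescue of mutant channel to the surface after 24 h compound exposure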
Of the large screens only hits and unclear results are named; the others gave an inactive call; ! = a repeat was not active; [ ] = remark or other dose.

O=C(Nc1nc2cc3c(cc2s1)OCCO3)c1ccco1	HIV Env fusion 58 (no result: INS-1E GSIS act)
COc1ccc2sc(NC(=O)CC(C)C)nc2c1	Wnt act 57, MITF act inconclusive (no result: INS-1E GSIS act, CFTR F508del cor)
Cc1ccc(NS(=O)(=O)c2ccc(-c3cnc(C4CC4)o3)cc2)cc1	none
C[C@@H]1CN([C@@H](C)CO)S(=O)(=O)c2ccc(/C=C/c3ccccc3)cc2O[C@@H]1CN(C)C(=O)C1CC1	HIV Env fusion 55[16.7 µM] (no result: Wnt act, MITF act)
C[C@H](CO)N1C[C@H](C)[C@H](CN(C)S(=O)(=O)c2ccc(F)cc2)Oc2ccc(NC(=O)Cc3cn(C)c4ccccc34)cc2CC1=O	HIV Env fusion 56.0[16.7 µM] (no result: Wnt act, MITF act)
Cc1ccc(/C=N/NC(=O)c2c(-c3ccccc3)noc2C)c(O)c1	CFTR F508del cor 11
O=C(C[C@@H]1CC[C@H]2[C@@H](COC[C@@H](O)CN2C(=O)Nc2ccc3c(c2)OCO3)O1)N1CCN(c2ccccc2)CC1	none (no result: Wnt act, HIV Env fusion, MITF act)
COc1ccc(OC)c(CNC(=O)C2CCCN(S(=O)(=O)N3CCC(C)CC3)C2)c1 (stereo not drawn)	none
O=C(C[C@H]1C[C@H]2c3cc(NC(=O)Nc4ccccc4F)ccc3O[C@H]2[C@H](CO)O1)NCc1ccncc1	none (no result: Wnt act, MITF act)
O=C(Cc1csc(NC(=O)c2ccccc2)n1)NO	INS-1E GSIS act 57.2
CCOc1ccccc1N(C(=O)CNC(=O)c1ccco1)C(C(=O)NC1CCCC1)c1cccnc1 (stereo not drawn)	HIV Env fusion 77 (no result: MITF act, INS-1E GSIS act, CFTR F508del cor)
O=c1[nH]c(CN2CCN(c3ccccc3O)CC2)nc2scc(-c3ccccc3Cl)c12	none
Cc1ccc(S(=O)(=O)NCC[C@H]2CC[C@@H](NC(=O)c3ccccn3)[C@@H](CO)O2)cc1	none (no result: Wnt act, MITF act)
CC(C)C1COC(c2cccc3ccccc23)=N1 (stereo not drawn)	Wnt act 39 (no result: INS-1E GSIS act)
COc1cc(C(=O)NCC2CCCO2)ccc1OCc1ccc(Cl)cc1 (stereo not drawn)	CFTR F508del cor 11.1 (no result: HIV Env fusion)
Cc1cccc(-c2nnc(NC(=O)c3ccco3)s2)c1	none
Cc1ccccc1C(=O)NCCSc1ccccc1	MITF act 95.6 (no result: Wnt act, HIV Env fusion, CFTR F508del cor)
COc1ccc(C(C)NCCC(c2ccc(OC(C)C)cc2)c2ccccc2OC)cc1 (stereo not drawn)	HIV Env fusion inconclusive, INS-1E GSIS act 134
Cc1ccc(Nc2ncnc3ccccc23)cc1	MITF act inconclusive (no result: Wnt act)
c1csc(CNc2ncnc3sccc23)c1	HIV Env fusion 80 (no result: Wnt act, MITF act, INS-1E GSIS act, CFTR F508del cor)
CCOC(=O)c1ccc(S(=O)(=O)N2CCC(C(=O)Nc3nnc(C)o3)CC2)cc1	INS-1E GSIS act 58.4
O=C(CC1CC1)Nc1ccc2c(c1)[C@@H]1C[C@@H](CC(=O)N3CCOCC3)O[C@@H](CO)[C@@H]1O2	none (no result: Wnt act, HIV Env fusion, MITF act)
C[C@@H]1CN([C@H](C)CO)C(=O)c2cccc(N(C)C)c2O[C@H]1CN(C)Cc1ccc(-c2ccccc2)cc1	none (no result: Wnt act, MITF act)
N/C(=N\OC(=O)c1ccc(Cl)cc1)c1ccn[nH]1	Wnt act 48.6, MITF act inconclusive
CCCC(=O)NC(c1cccc([N+](=O)[O-])c1)c1ccc2cccnc2c1O (stereo not drawn)	HIV Env fusion 92 (no result: MITF act)
CN1CCN(C(=O)c2ccc(CN(c3ccccc3)S(=O)(=O)c3ccccc3)cc2)CC1	CFTR F508del cor 11.5
Cc1cc2c([nH]c3ccccc32)c2c1OC(C)(C)C=C2	MITF act 91 (no result: HIV Env fusion)
O=C(NC1CC1)c1sc2cc(Cl)ccc2c1Cl	MITF act 111
C[C@@H]1CN([C@H](C)CO)C(=O)c2cc(NC(=O)CCC(F)(F)F)ccc2O[C@H]1CN(C)S(=O)(=O)c1ccccc1	none (no result: Wnt act, HIV Env fusion, MITF act)
COc1ccc(NC(=O)Nc2ccc3c(c2)C(=O)N([C@H](C)CO)C[C@H](C)[C@@H](CN(C)C(=O)Nc2ccc(F)cc2)OCCCC[C@@H](C)O3)cc1	none (no result: Wnt act, MITF act)
O=C(NC1CCCC1)[C@H]1[C@H](CO)[C@H]2Cn3c(ccc(-c4cccnc4)c3=O)[C@@H]1N2CCc1ccccc1	none (no result: Wnt act, HIV Env fusion, MITF act)
CC(=O)c1ccc(N(C(=O)Cn2nnc(-c3ccccc3)n2)C(C(=O)NC2CCCCC2)c2ccccn2)cc1 (stereo not drawn)	none (no result: CFTR F508del cor)
C[C@H](CO)N1C[C@H](C)[C@H](CN(C)C(=O)NC2CCCCC2)Oc2ccc(N(C)C)cc2C1=O	none (no result: Wnt act, MITF act)
O=C(c1cc(COc2ccc3ncccc3c2)on1)N1CCC[C@H]1CO	HIV Env fusion 58.7
CCN1[C@H](C(=O)NCc2ccc(F)cc2)[C@@H](CO)[C@@H]2Cn3c(ccc(-c4ccccc4OC)c3=O)[C@@H]21	none (no result: Wnt act, MITF act, CFTR F508del cor)
COc1ccc(NC(=O)Nc2ccc3c(c2)C(=O)N([C@H](C)CO)C[C@H](C)[C@H](CN(C)C(=O)c2ccccc2)OCCCC[C@H](C)O3)cc1	HIV Env fusion 61[16.7 µM] (no result: Wnt act, MITF act)
CN(C(=O)CN1CCN(c2cnn(-c3ccccc3)c(=O)c2Cl)CC1)C1CCS(=O)(=O)C1 (stereo not drawn)	Wnt act 43.9 (no result: HIV Env fusion)
CC1CCN(Cc2cc(=O)oc3ccc(C(C)C)cc23)CC1	none
CO[C@H]1CN(C)C(=O)c2ccc(NC(=O)Nc3ccccc3)cc2OC[C@H](C)N(CC2CC2)C[C@H]1C	none (no result: Wnt act, MITF act)
Cc1cc(=O)oc2cc(NC(=O)C(C)Oc3ccc(F)cc3)ccc12 (stereo not drawn)	none
O=C(Nc1ccc(Nc2ccccc2)cc1)Nc1ccccc1Cl	MITF act 102
CCCCn1c(SCC2CCCCO2)nc2cc(S(N)(=O)=O)ccc21 (stereo not drawn)	Wnt act 40.4 (no result: INS-1E GSIS act, CFTR F508del cor)
O=C(C[C@H]1CC[C@@H]2[C@H](COC[C@H](O)CN2C(=O)c2ccccn2)O1)NC1CCC1	none (no result: Wnt act, HIV Env fusion, MITF act)
C[C@H](CO)N1C[C@H](C)[C@@H](CN(C)Cc2ccc(Cl)c(Cl)c2)Oc2c(NS(=O)(=O)c3cccs3)cccc2C1=O	HIV Env fusion 62.2!
CC(C)(C)NC(=O)C(c1ccc(F)cc1)N(Cc1ccco1)C(=O)c1csnn1 (stereo not drawn)	none (no result: INS-1E GSIS act, CFTR F508del cor)
O=C(C1CCOCC1)N1CC(=O)N2[C@H](CO)[C@H](c3ccc(C#CC4CCCC4)cc3)[C@H]2C1	none (no result: Wnt act, HIV Env fusion, MITF act)
C[C@H]1CN([C@@H](C)CO)C(=O)Cc2cc(NC(=O)Nc3ccc(C(F)(F)F)cc3)ccc2O[C@@H]1CN(C)Cc1ccc(C(=O)Nc2ccccc2N)cc1	none (no result: Wnt act, MITF act)
CC(C)(O)C#Cc1ccc(C(=O)NC2CCCCC2)s1	none
COCc1cc(N2CCOCC2)nc(SCc2ccc(Cl)cc2)n1	none
CCn1c(C)nc2cc(C(=O)OC)ccc21	none
Cc1ccc(-c2nc(CS(=O)(=O)CC(=O)N3CCc4ccccc4C3)c(C)o2)cc1	none (no result: MITF act)
Cc1cc(C(=O)CN2C(=O)NC3(CCCCC3C)C2=O)c(C)n1Cc1cccs1 (stereo not drawn)	Wnt act 65, MITF act 92 (no result: CFTR F508del cor)

Screening data as filed in PubChem.
